# PubChem BioAssay (NCI)
# The panel holds about 83,000 compounds, 20% with a hit somewhere; the sample as a whole holds those more often.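 For each line, cells grew in 96-well plates with the test compound present at a single concentration for 48 hours.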 The source made the active and inactive calls. How the source made its calls: active means growth percent below 10; inactive means the rest.
# Test system: HS 578T breast
# Assay: NCI-60 one-dose screen, 48 h (100 = growth as untreated, 0 = no growth, -100 = all killed)
# Conditions: 10 µM
row,SMILES,growth
1,C=C1CC[C@H](C(=C)C)[C@H]2C=C(C)C(=O)C3=C(C(=O)[C@@](C)(O)C3)[C@H]12,-13.1% (active)
2,COc1ccc(N(C)c2cc(C#N)nc3ccccc23)cc1N,36.9% (inactive)
3,COc1ccc(C(C)=C(c2ccc(OCCCN(C)C)cc2)c2ccc(OCCCN(C)C)cc2)cc1,-68.2% (active)
4,CC1(c2ccccc2)NC(=O)N(CC(=O)Nc2ccc(C(=O)/C=C/c3ccc(Cl)cc3)cc2)C1=O (centres undefined),48.9% (inactive)
5,NC(=Nc1ccc(OCCCCCCCCn2ccnn2)cc1)c1ccccc1,40.7% (inactive)
6,COC[C@@H](CC(C)C)N=C1N/C(=C\c2ccc3ncsc3c2)C(=O)N1C,15.4% (inactive)
7,O=C(CSc1ccc(-c2ccc(Cl)cc2)nn1)Nc1ccc(Cl)c(C(F)(F)F)c1,70.6% (inactive)
8,Cc1ccc(NC(=O)NCn2c(=O)[nH]c3ccccc3c2=O)cc1,55.3% (inactive)
9,Cc1cc(C)cc(Oc2cccc(-c3c(C)nnn3C3CCN(CCN(C)C)CC3)n2)c1,5.31% (active)
10,CC(=O)NCC1=C(C)C=C2C(=O)[C@](C)(O)C3(CC3)C(C)=C21,-37.4% (active)
11,O=C(Nc1ccc(OCC(=O)c2ccccc2)cc1)Nc1ccc(Cl)c(C(F)(F)F)c1,9.19% (active)
12,CCOC(=O)c1c(CSc2ccccc2)n(C)c2cc(CN(C)C)c(O)c(CN(C)C)c12,44.3% (inactive)
13,Cc1ccc(-c2cc(-c3cc4ccccc4nc3Cl)[nH]c(=O)n2)cc1,1.21% (active)
14,COc1ccc([C@H]2C(C(=O)c3ccc(Cl)cc3)C3(N[C@@H]2c2ccccc2)C(=O)Nc2ccc(Br)cc23)cc1 (some centres undefined),-7.39% (active)
